In PubChem BioAssay AID588511 (Johns Hopkins Ion Channel Center, 2011):
About 3,600 (1.2%) of roughly 310,000 compounds were called active.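 The calls were made as follows: active = ratio plate-corrected score three or more library SD toward inhibition, starting fluorescence score within five deviations; inactive = the rest.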 Many of the other results were omitted from the sample, so actives are more common in it than they were.

What follows are compounds tested against Anoctamin-1 (Mus musculus) (UniProt Q8BHY3) (assay: TMEM16A chloride channel inhibitors, primary screen, cell-based, HTS (AID 588511;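 as to normalized B-score (activity score, 25-100; higher = stronger inhibition): score derived from kinetic fluorescence span divided by baseline fluorescence per well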)). Conditions: HEK293 TMEM16A/YFP iodide influx fluorescence, ionomycin; at 10 µM.
Sequence of Anoctamin-1 (Mus musculus) (Q8BHY3 whole entry, looked up): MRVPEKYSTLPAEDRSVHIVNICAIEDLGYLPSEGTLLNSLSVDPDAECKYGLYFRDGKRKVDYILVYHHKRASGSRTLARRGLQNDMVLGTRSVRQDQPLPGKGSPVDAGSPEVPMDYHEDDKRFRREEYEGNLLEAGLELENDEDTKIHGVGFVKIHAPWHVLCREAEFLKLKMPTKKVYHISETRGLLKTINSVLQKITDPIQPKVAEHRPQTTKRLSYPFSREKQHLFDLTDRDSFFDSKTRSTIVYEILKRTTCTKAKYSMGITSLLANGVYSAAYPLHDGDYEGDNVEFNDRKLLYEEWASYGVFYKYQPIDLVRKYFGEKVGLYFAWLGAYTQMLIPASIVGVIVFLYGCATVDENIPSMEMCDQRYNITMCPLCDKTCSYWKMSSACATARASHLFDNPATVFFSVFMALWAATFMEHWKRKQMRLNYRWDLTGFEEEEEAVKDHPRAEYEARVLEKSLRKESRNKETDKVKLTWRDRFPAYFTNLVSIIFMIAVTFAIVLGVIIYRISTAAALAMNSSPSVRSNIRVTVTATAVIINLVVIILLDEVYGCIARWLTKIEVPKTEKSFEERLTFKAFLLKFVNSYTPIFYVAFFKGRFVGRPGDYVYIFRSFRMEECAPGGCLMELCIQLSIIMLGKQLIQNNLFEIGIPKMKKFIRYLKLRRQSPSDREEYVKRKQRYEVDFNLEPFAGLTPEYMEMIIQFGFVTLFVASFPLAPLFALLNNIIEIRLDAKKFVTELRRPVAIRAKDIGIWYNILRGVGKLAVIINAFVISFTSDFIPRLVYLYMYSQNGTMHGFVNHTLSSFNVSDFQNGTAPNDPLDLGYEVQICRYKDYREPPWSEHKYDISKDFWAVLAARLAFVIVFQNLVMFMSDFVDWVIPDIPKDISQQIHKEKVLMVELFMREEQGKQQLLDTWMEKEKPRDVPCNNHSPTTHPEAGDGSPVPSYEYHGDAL

| SMILES | normalized B-score (activity score, 25-100; higher = stronger inhibition) |
| --- | --- |
| CCN1CC=C2C(C#N)=C(N)C(C#N)(C#N)[C@H](c3ccoc3)[C@H]2C1 | inactive |
| Clc1ccc(-c2nnc(SCc3nc4ccccc4s3)o2)cc1 | inactive |
| COc1ccc(CCNC(=O)C2CCCN2C(=O)Nc2ccccc2)cc1OC (stereo unspecified) | inactive |
| CCOc1ccc(/C=C/C(=O)OCC(=O)c2ccccc2OC)cc1OC | inactive |
| CS(=O)(=O)c1ccccc1C(=O)Nc1ccc2sccc2c1 | inactive |
| CCC1(C)Cc2c(sc3[nH]c(=S)n(Cc4ccccc4)c(=O)c23)CO1 (stereo unspecified) | inactive |
| CCOC(=O)C1Nc2ccc(C(F)(F)F)cc2C2C=CCC12 (stereo unspecified) | inactive |
| CC(C)C(=O)Nc1cccc(NC(=S)NC(=O)C(c2ccccc2)c2ccccc2)c1 | inactive |
| COc1ccc(CN(C)C(=O)CC(c2ccccc2)c2ccccc2)cc1 | 25 (active) |
| NS(=O)(=O)c1ccc(CCNC(=O)c2ccc(Cl)cc2[N+](=O)[O-])cc1 | inactive |
| Cc1ccccc1NC(=O)Nc1ccccc1N1CCCCC1 | inactive |
| CCSc1nnc(-c2cc3c(s2)-c2ccccc2CC3)o1 | inactive |
| COCCCNC(=O)c1ccc(CNS(=O)(=O)c2ccc(NC(C)=O)cc2)cc1 | inactive |
| O=C(Nc1cccc(S(=O)(=O)Nc2ccc(Cl)cc2)c1)c1ccc2c(c1)OCCO2 | 25 (active) |
| Cc1ccc(CNC(=O)c2ccc(CS(=O)Cc3cccc(Cl)c3)o2)cc1 (stereo unspecified) | inactive |
| COc1ccccc1Oc1ccc(S(=O)(=O)Nc2cccnc2)cc1 | inactive |
| COc1ccc(N2C(=O)C(CC(=O)Nc3ccc(F)cc3)N(CCc3cccs3)C2=O)cc1 (stereo unspecified) | inactive |
| Cc1cccc(N(Cc2ccccc2)C(=O)c2cc(S(=O)(=O)N3CCOCC3)ccc2F)c1 | inactive |
| CC(C)(C)C(=O)/C(C#N)=C/c1ccc(O)cc1 | 25 (active) |
| O=C(CNCCC1=CCCCC1)Nc1ccccc1N1CCCCCC1 | 25 (active) |
| S=c1[nH]nc(NCCc2ccccc2)s1 | inactive |
| CC(=O)c1cccc(OCc2cc(C(=O)NC(C)Cc3cccnc3)no2)c1 (stereo unspecified) | inactive |

| SMILES | normalized B-score (activity score, 25-100; higher = stronger inhibition) |
| --- | --- |
| CN(CC(O)COc1ccc(S(=O)(=O)N2CCOCC2)cc1Cl)C1CCCCC1 (stereo unspecified) | inactive |
| CC(Cc1cccs1)NC(=O)c1cccc(Cl)c1 (stereo unspecified) | inactive |
| O=C(O)c1ccccc1NC(=O)c1ccccc1-c1ccccc1C(=O)O | inactive |
| O=C(CCCN1C(=O)c2cccc3cccc(c23)C1=O)N1CCN(Cc2ccc3c(c2)OCO3)CC1 | 100 (active) |
| O=C(Nc1ccccc1F)c1ccccc1-c1ccccc1 | inactive |
| CCN(Cc1ccccc1)C(=O)CN1C(=S)NC(C)(C)CC1C (stereo unspecified) | inactive |
| CCCOc1ccccc1C1CC(=O)Nc2cc3c(cc21)OCO3 (stereo unspecified) | 25 (active) |
| O=C(Nc1cc(-c2ccccc2)nn1-c1ccccc1F)c1ccc([N+](=O)[O-])cc1 | inactive |
| COc1ccc(SC[C@H](Cc2ccccc2)N2CCN(CCc3ccccc3)CCC2=O)cc1 | inactive |
| O=C(CCN1C(=O)C2CCCCC2C1=O)Nc1ccc(OC(F)F)cc1 (stereo unspecified) | inactive |
| CCCCC(=O)NNC(=S)NC(=O)C(c1ccccc1)c1ccccc1 | 25 (active) |
| Cc1nn(C)c(Oc2ccccc2)c1CCNS(=O)(=O)c1ccc(F)cc1 | inactive |
| S=C(NN=C1CCN(Cc2ccccc2)CC1)NC1CCCCC1 | inactive |
| Cc1cn(C2OC[C@@H](O)[C@@H]2CO)c(=O)[nH]c1=O (stereo partly specified) | inactive |
| COC(=O)CNS(=O)(=O)c1ccc(OC)cc1 | inactive |
| Cc1ccc2c(c1)N(CC(=O)N1CCCc3ccccc31)C(=O)C(C)O2 (stereo unspecified) | 100 (active) |
| Cc1occc(=O)c1OCc1ccc(F)cc1 | inactive |
| CC(C)C[C@H](NC(=O)C1CC(=O)N(c2ccc3c(c2)OCCO3)C1)C(=O)NC1CCCC1 (stereo partly specified) | inactive |
| CCCCOC(=O)CCCc1ccc([N+](=O)[O-])cc1[N+](=O)[O-] | inactive |
| Cc1ccnc(NC(=O)C2CCN(S(=O)(=O)c3c(C)c(C)cc(C)c3C)CC2)c1 | inactive |
| OCC[C@H]1C[C@@H](O)[C@H](O)[C@@]2(OCCc3ccccc32)O1 | inactive |
| CC(=O)N1CCCc2cc(S(=O)(=O)N3CCCC(C(=O)N4CCN(c5cccc(Cl)c5)CC4)C3)ccc21 (stereo unspecified) | 100 (active) |

| SMILES | normalized B-score (activity score, 25-100; higher = stronger inhibition) |
| --- | --- |
| COc1ccc(CCNC(=O)C(=O)NCC2OCCN2S(=O)(=O)c2ccc(F)cc2)cc1OC (stereo unspecified) | inactive |
| Cc1ccc(OCc2cc(C(=O)N(C)CCc3ccccc3)no2)cc1C | inactive |
| COc1ccc2[nH]cc(/C=C(/C#N)S(=O)(=O)c3ccccc3)c2c1 | 100 (active) |
| CN(C)CCCO/N=C(\c1ccccc1)c1ccncc1 | inactive |
| CS(=O)(=O)N1CCN=C1SCc1ccc(F)cc1 | inactive |
| CN(c1ccccc1)S(=O)(=O)c1ccc(Cl)c(C(=O)OCC(N)=O)c1 | inactive |
| CC(c1ccccn1)N(CCN(C)C)C(=S)Nc1ccccc1F (stereo unspecified) | inactive |
| Cc1ccc(C2C3=C(Nc4[nH]n(-c5ccccc5)c(=O)c42)c2ccccc2C3=O)cc1 (stereo unspecified) | inactive |
| COc1cc(N2C(=O)CC3(CCCC3)CC2=O)cc(OC)c1OC | inactive |
| CCCn1c(C(C)Nc2nc(-c3ccc(C)cc3)cs2)nc2cc(Cl)c(N3CCCCC3)cc21 (stereo unspecified) | inactive |
| Cc1ccnc(N2C(=O)c3ccccc3C2Nc2ccc3c(c2)OCCO3)c1 (stereo unspecified) | inactive |
| CCC(C)NCCOCCOc1ccc(Br)cc1C (stereo unspecified) | inactive |
| CC(C)Nc1nc(N(c2ccccc2)c2ccccc2)nc(-n2ccnc2)n1 | inactive |
| CSc1ccc(C(=O)C2CCCN(C(=O)c3ccc(C)nc3)C2)cc1 (stereo unspecified) | inactive |
| CCOC(=O)c1oc2ccccc2c1NC(=O)c1cccs1 | 25 (active) |
| CC(C)NS(=O)(=O)c1ccc(NC(=O)C2CCCCC2)cc1 | inactive |
| Cc1ccc(N)cc1-n1c(C)ccc1C | 100 (active) |
| NC(=O)C1=C[C@@H](c2ccc3c(c2)OCO3)C[C@@H](OCCCCO)O1 | inactive |
| Nc1ccc(C(=O)OCC(=O)NC2CCS(=O)(=O)C2)cc1[N+](=O)[O-] (stereo unspecified) | inactive |
| CSc1nnc2c(n1)OC(c1cn(C)c3ccccc13)N(C(C)=O)c1ccccc1-2 (stereo unspecified) | inactive |
| Cc1ccc(NC(=O)C(=O)NCc2ccc(/C=N/NC(=O)c3c(C)nc4cc(C)ccn34)o2)cc1 | inactive |
| O=C(N/N=C/c1cccc2cccnc12)[C@H]1C[C@@H]1c1ccccc1 | inactive |
